Shiga inhibitor – A qHTS for Small Molecule Inhibitors of Shiga Toxin. inhibition, % at 38.7 µM. 9.2% of 290,000 active. Vero cells, Shiga toxin protein synthesis inhibition reporter; in the data active = inhibition mostly above about 28%, no sharp cut-off; inactive = mostly below about 43%; also: 0% is about no effect
NS1 inh – qHTS Assay for Inhibitors of Influenza NS1 Protein Function; Potency, µM (series often up to 46.1 µM), for the others: at the highest dose activity, positive = more growth; 0.4% of 270,000 active; AID 2326, 2010; calls by dose curve; also: potency is read from the fitted curve at half-maximal effect; actives are rising curves; nearly all actives have a fitted effect of over 50% in size
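Compounds were scored for reversing the slow growth caused by influenza A NS1 in S. cerevisiae, measured by optical density at 600 nm. Assay medium contained 2% galactose at pH 6.0; NS1-free yeast of the same strain were the positive control.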
Cycloheximide cs – Cycloheximide Counterscreen for Small Molecule Inhibitors of Shiga Toxin; cell reporter, cycloheximide protein synthesis inhibition counterscreen; AID 2314, 2010; max response, %; 12% of 300,000 active; in the data active = max response mostly above about 13%, no sharp cut-off; inactive = mostly below about 14%; also: read at 38.3 µM for the half of the compounds with a filed dose; 0% is about no effect
Pf growth 96h – Primary qHTS for delayed death inhibitors of the malarial parasite plastid, 96 hour incubation. AID 504834, 2011. Potency, µM (series often up to 28.7 µM), for inactives: at the top dose activity change, negative = inhibition, actives largely listed as inhibitors. 6.9% of 320,000 active. P. falciparum luciferase reporter growth, 96 h; also: potency is read from the fitted curve at half-maximal effect; % is scaled to controls: 0 for no effect and ±100 for the full control effect
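Two-generation exposure (96 h) targets delayed-death phenotype. Reporter parasites carrying integrated firefly luciferase, in red cells at 2% hematocrit and 0.05% parasitemia final, kept at 37 C, 5% CO2; luminescence loss indicates inhibition.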
Pf growth 48h – Primary qHTS for delayed death inhibitors of the malarial parasite plastid, 48 hour incubation; P. falciparum luciferase growth in erythrocytes, 48 h; Potency, µM (doses to about 28.7 µM), for the others: at the highest dose activity change, negative = inhibition, hits mostly inhibitors; AID 504832, 2011; 5.9% of 310,000 active; also: potency is read from the fitted curve at half-maximal effect; % is scaled to controls: 0 for no effect and ±100 for the full control effect
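Growth was read as firefly luciferase luminescence after a 48 h, 37 C, 5% CO2 exposure of compounds to reporter-bearing P. falciparum cultures (0.1% parasitemia, 2% hematocrit final) in Albumax-supplemented RPMI 1640.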
SARS PLpro yeast – qHTS of Yeast-based Assay for SARS-CoV PLP. S. cerevisiae expressing SARS-CoV PLpro, growth rescue. Potency, µM (top dose mostly 32.9 µM), for the others: at the top dose activity, positive = growth rescue, hits mostly activators. AID 485353, 2010. 0.19% of 330,000 active; calls by dose curve; also: potency is read from the fitted curve at half-maximal effect; 0% is about no effect; nearly all actives have a fitted effect of over 55% in size
* hit, by the source's call; ? = inconclusive; . = not tested or not shown; + = active, no number. Shown are actives, neighbours in structure and some others; about 21% of the full set was active somewhere. Unless noted, calls follow the shape of the dose curve; as a rule, active = well fitted inhibition curve with a large enough effect; inconclusive = small, poorly fitted or top-dose-only effect, or another doubt; inactive = no such curve, though single readings can be large or run the other way.

SMILES	Shiga inhibitor	NS1 inh	Cycloheximide cs	Pf growth 96h	Pf growth 48h	SARS PLpro yeast
CC(=O)N1CCN(c2ccc(NC(=O)c3ccco3)cc2)CC1	72*	6%	18	21%	144%	-3%
CC(Sc1ncccn1)C(=O)Nc1ccc2c(c1)OCO2 (centres undefined)	.	.	.	.	.	2%
COC(=O)c1ccc(-n2cc(-c3ccc(OC)cc3)[nH]c2=S)cc1	51	-1%	7	?	?	3%
S=C(N=Nc1ccccc1)NNc1ccccc1	122*	-40%	54*	44%	136%	2%
O=C(/C=C/Nc1ccc(S(=O)(=O)Nc2ncccn2)cc1)c1ccc(Cl)c(Cl)c1	15	5%	-1	0%	17%	?
COC(=O)c1cn(NC(=O)/C=C/c2cc(OC)ccc2OC)c(=O)c2ccccc12	-15	22%	-4	14%	?	-3%
CCOc1cc(N2CCOCC2)c(OCC)cc1NC(=O)Cc1ccccc1	18	1%	1	?	?	1%
NC(=O)c1ccccc1NC(=O)c1cc(S(=O)(=O)N2CCCCC2)ccc1N1CCOCC1	.	.	.	6.6µM*	13µM*	-11%
CN=C(Nc1ccc(Br)cc1)SC1CC(=O)N(c2ccc(OC)cc2)C1=O (centres undefined)	7	0%	-5	4%	?	-3%
O=C(Cc1ccccc1)NCC(=O)OCC(=O)c1ccccc1Cl	-7	-6%	-1	16%	0%	-3%
C/C=C/c1ccc(OCCCN2C(=O)NC(C)(C)C2=O)c(OC)c1	27	1%	23*	.	-9%	3%
O=C(NC1CCCCCC1)c1cc2ccccc2oc1=O	43*	?	43*	133%	293%	.
Cc1cc(NCc2ccccn2)nc2ccccc12	7	0%	21*	?	.	6%
CC(=O)O[C@H]1CC[C@H]2[C@@H]3CCC4=CC(=O)CCC4=C3C=C[C@]12C	.	.	.	?	-5%	.
CC(C)c1ccc(-c2csc(NC(=O)c3cccs3)c2C(=O)O)cc1	34*	.	15	44%	2%	1%
CCC(=O)NCCc1nc2cc(NC(=O)c3ccccc3Cl)ccc2n1C	62*	2%	32*	140%	115%	-5%
CCOC(=O)CCc1c(C)c2ccc(O)cc2oc1=O	-1	-27%	13*	?	-7%	-5%
O=C(Nc1ccc(S(=O)(=O)Nc2nccs2)cc1)/C(=C/c1ccccc1Cl)NC(=O)c1ccccc1	-17	?	-2	16%	12%	0%
CC1CN(S(=O)(=O)c2ccc(C(=O)N(CCCN(C)C)c3nc4c(Cl)cccc4s3)cc2)CC(C)O1 (centres undefined)	-6	-1%	0	29%	7%	24%
CC(C)N(C(=O)[C@H]1C[C@H](CC(=O)NCCN2CCOCC2)C(=O)N2CCc3c([nH]c4cc(-c5ccco5)ccc34)[C@]12C)C(C)C	.	.	.	.	.	-10%
CC(Cc1ccco1)NC(=O)c1ccc(C(F)(F)F)cc1 (centres undefined)	+	2%	43*	447%	320%	-1%
NNc1nnc2c3cc(F)ccc3n(Cc3ccccc3)c2n1	-12	-1%	-1	3.3µM*	1.5µM*	-1%
C/C(=N\NC(=S)NCc1ccccc1)c1ccc(C#N)cc1	-5	-2%	-2	-2%	?	1%
O=C(NCC1CCCO1)C(c1ccco1)N(Cc1ccc(F)cc1)C(=O)CN1C(=O)c2ccccc2S1(=O)=O (centres undefined)	-5	10%	-11	-8%	-18%	0%
Cc1c(C2Nc3ccccc3C(=O)N2O)cnn1C (centres undefined)	-2	2%	17*	25%	30%	-25%
SMILES	Shiga inhibitor	NS1 inh	Cycloheximide cs	Pf growth 96h	Pf growth 48h	SARS PLpro yeast
Cc1cccc(OCCSc2ncnc3nc[nH]c23)c1	21	-2%	15*	120%	23%	-18%
CN(c1ccccc1)S(=O)(=O)c1cccc(NC(=O)CC(C)(C)C)c1	12	-23%	1	12µM*	-17%	16%
O=C(CCCN1C(=O)/C(=C/c2ccccc2)SC1=S)NCCCn1ccnc1	-5	8%	2	9.3µM*	?	-2%
CCCN1CCC(N2CCN(c3ccc([N+](=O)[O-])cc3)CC2)CC1	-16	12%	1	5.9µM*	?	-2%
Nc1nc(N2CCOCC2)n[nH]1	23	.	-1	-6%	-21%	-1%
CCOc1ccc(C(c2nnnn2Cc2ccccc2)N2CCN(C(=O)c3ccco3)CC2)cc1 (centres undefined)	.	-3%	.	.	.	.
O=C(Nc1ccc2nc(-c3cccs3)[nH]c2c1)c1ccco1	60*	1%	27*	.	44%	-22%
CN1/C(=C\C(=O)COC(=O)c2ccc([N+](=O)[O-])o2)C(C)(C)c2ccccc21	18	.	14	13µM*	?	-24%
Cc1ccc(Nc2nc(N)nc(COC(=O)C3=COCCO3)n2)cc1	.	.	.	128%	329%	0%
Cc1ccc(NC(=O)c2ccc3snnc3c2)cc1	29	3%	18*	12%	-2%	-2%
O=C(CNc1ccc2ccccc2c1)N/N=C/c1ccc(C(=O)O)cc1	37	.	14	63%	9%	0%
C=CCN1C(=O)[C@@H]2Cc3c([nH]c4ccccc34)C(c3cc(OC)c(OC)c(OC)c3)N2C1=S (some centres undefined)	-8	1%	0	?	8.3µM*	0%
Clc1ccc(-c2ccc(CNCc3ccccn3)o2)cc1	24*	4%	21*	-13%	1%	-6%
Fc1ccc(-c2nnn(Cc3ccccc3Cl)n2)cc1	99*	-4%	36*	21%	29%	-4%
CC(C)Cc1cc(C(=O)NCCCN2CCOCC2)no1	34	3%	35	?	11%	-6%
CSCCC(NC(C)=O)C(=O)Oc1ccc2c3c(c(=O)oc2c1)CCCC3 (centres undefined)	5	-30%	12	?	55%	-5%
c1ccc2c3c([nH]c2c1)-c1[nH]ncc1CC3	53	-123%	14	?	-29%	-1%
N#Cc1nc(-c2ccc(Cl)cc2)oc1NCc1ccco1	91*	-15%	28*	.	26%	2%
CC(=O)NCCC(=O)Nc1nc(-c2c[nH]c3ccccc23)cs1	24	18%	-3	21%	19%	-1%
O=C(Cc1cccc2ccccc12)N/N=C/c1ccncc1	24	-4%	-3	10µM*	0%	0%
CCN(CC)C(=O)CC(c1cc(OC)c(OC)c(OC)c1)c1c(OC)cc(OC)c2ccc(=O)oc12 (centres undefined)	-4	-6%	3	12µM*	12µM*	0%
Cn1c(C(=O)NCc2cccs2)cc2oc3ccccc3c21	82*	-7%	62*	.	59%	-2%
